# D2 antagonist – HTS Assay for Allosteric Antagonists of the Human D2 Dopamine Receptor: Primary Screen for Antagonists; D(2) dopamine receptor (Homo sapiens), P14416; HEK293 TREx D2 cells, calcium flux, dopamine EC80; inhibition, % at 10 µM; 340,000 tested, 2% active; AID 485344, 2010; in the data active = inhibition above about 30%; inactive = below that, where a call was filed; also: 0% is about no effect
#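 Measurement of antagonist activity uses fluorescent calcium dye in inducible HEK293 T-REx D2 cells: 10 s baseline, compound addition with 180 s read, EC80 dopamine addition with a further 180 s read.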
# D2 ag-1 – Beta-Arrestin HTS for Positive Allosteric Modulators of the Human D2 Dopamine Receptor: Agonists. D(2) dopamine receptor (Homo sapiens), P14416. DiscoveRx PathHunter D2 beta-arrestin, luminescence, 90 min; 100% = 57 uM dopamine signal. activation, % (no concentration beside the values). 360,000 tested, 0.084% active; in the data active = activation above about 40%; inconclusive = between about 15% and that limit
#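 DiscoveRx PathHunter D2 beta-arrestin cells (2,100/well) attached overnight, then compound-stimulated 90 min at 37 C in HBSS/10 mM HEPES/0.1% Tween-20 buffer; beta-galactosidase complementation read by luminescence after 1 h at ambient temperature. Dopamine 57 uM final (EC100) as control.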
# D2 PAM-1 – HTS Assay for Positive Allosteric Modulators of the Human D2 Dopamine Receptor: Primary Screen for Potentiators. D(2) dopamine receptor (Homo sapiens), P14416. HEK293 T-REx D2, calcium flux, EC20 dopamine potentiation. potentiation, % at 10 µM. 340,000 tested, 0.34% active. AID 485347, 2010;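 active = potentiation over 3 SD above the plate norm, cut at about 30% in these data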; also: 0% is about no effect
#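 Calcium flux readout, no-wash dye, 1 read/s. Inducible HEK293 Trex D2 line, overnight 30 C. Compound alone 180 s (agonist flags), then EC20 dopamine, another 180 s to score potentiation.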
# D2 PAM-2 – Beta-Arrestin HTS for Positive Allosteric Modulators of the Human D2 Dopamine Receptor: Potentiators; 360,000 tested, 0.23% active; potentiation, % (no concentration beside the values); D(2) dopamine receptor (Homo sapiens), P14416; DiscoveRx D2 beta-arrestin cells, luminescence, 90 min; 100% = 57 uM dopamine signal; in the data active = potentiation above about 50%; inconclusive = mostly about 30% to 49%
#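 PathHunter beta-arrestin assay in DiscoveRx D2 cells. Compounds were added with an EC20 of dopamine (50 nM final) for 90 min at 37 deg C. Luminescence was read 1 h after detection reagent, with 57 uM dopamine as the EC100 control.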
# D2 ag-2 – HTS Assay for Allosteric Agonists of the Human D2 Dopamine Receptor: Primary Screen for Agonists. D(2) dopamine receptor (Homo sapiens), P14416. HEK293 T-REx D2 cells, calcium flux agonist mode. activation, % at 2 µM. 340,000 tested, 0.53% active;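 active = activation over 3 SD above normal in the single-dose calcium agonist read, cut at about 30% in these data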; also: 0% is about no effect
#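 In this primary screen, compounds producing a positive calcium signal within 180 s of addition to tetracycline-induced, force-coupled HEK293 Trex D2 cells are flagged; cells are dye-loaded with a no-wash calcium kit beforehand.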
# D3 arrestin ag – qHTS of D3 Dopamine Receptor Agonist: D3 Dopamine Receptor B-arrestin Agonist Confirmatory Assay. 2,300 tested, 4% active. AID 720506, 2013. Potency, µM (doses to about 76.9 µM), for inactives: at the top dose activation, hits mostly activators. DiscoveRx D3 beta-arrestin cells, luminescence, 90 min. shares compounds with D2 ag-2;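 also: potency is read from the fitted curve at half-maximal effect; 100% = dopamine control response; nearly all actives have a fitted effect of over 70% in size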
# Target sequence (P35462 whole entry, looked up): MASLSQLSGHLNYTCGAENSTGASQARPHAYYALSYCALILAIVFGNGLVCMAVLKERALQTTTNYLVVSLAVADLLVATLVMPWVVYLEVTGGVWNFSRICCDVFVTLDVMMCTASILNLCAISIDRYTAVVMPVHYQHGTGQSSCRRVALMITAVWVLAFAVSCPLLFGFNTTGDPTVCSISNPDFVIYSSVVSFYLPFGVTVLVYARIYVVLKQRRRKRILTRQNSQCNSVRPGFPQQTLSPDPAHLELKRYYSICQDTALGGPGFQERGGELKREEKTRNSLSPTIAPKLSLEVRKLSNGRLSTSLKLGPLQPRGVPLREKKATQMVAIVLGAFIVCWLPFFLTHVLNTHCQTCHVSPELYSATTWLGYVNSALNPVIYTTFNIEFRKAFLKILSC
# D2 ag-3 – qHTS of D3 Dopamine Receptor Agonist: D2 Dopamine Receptor B-arrestin Agonist Counterscreen; shares compounds with D2 ag-2; DiscoveRx PathHunter D2 beta-arrestin, luminescence, 90 min; response scale: percent relative to full dopamine signal; Potency, µM (titrated, usually from 76.9 µM), without a hit: at the highest dose activation, most hits filed as activators; 2,300 tested, 5.9% active; also: potency is read from the fitted curve at half-maximal effect; % of control where 0% means no effect; nearly all actives have a fitted effect of over 70% in size
# * hit, by the source's call; ? = inconclusive; . = not tested or not shown; ! = repeats disagree. Rows were chosen to be rich in hits. Some 2.4% of all compounds tested hit in one or more screens of this group. Unless noted, calls follow the shape of the dose curve; as a rule, active = well fitted activation curve with a large enough effect; inconclusive = small, poorly fitted or top-dose-only effect; inactive = flat fitted curve, though single readings scatter.
SMILES,D2 antagonist,D2 ag-1,D2 PAM-1,D2 PAM-2,D2 ag-2,others
CCCCCc1nc2ccccc2c(=O)n1-c1ccc(C)cc1,.,.,9,.,-1,
Fc1cccc(CNCCc2c[nH]c3ccccc23)c1,3,-1,-17,-59,13,
Clc1ccccc1N1CCN(Cc2ccc3c(c2)OCO3)CC1,60*,6,-17,0,71*,D3 arrestin ag=8%;D2 ag-3=?
Cc1ccc(Cn2cccc(C(=O)Nc3ccc(C)c(Cl)c3)c2=O)cc1,.,.,12,.,-2,
COc1cccc(CN2CCN(c3ccc(F)cc3)CC2)c1OC,.,-1,.,-28,.,
Fc1ccccc1N1CCN(Cc2ccc3c(c2)OCO3)CC1,88*,42*,-21,11,78*,D3 arrestin ag=?;D2 ag-3=?
CN1CCc2cc(O)cc3c2[C@H]1Cc1ccc(O)c(O)c1-3,.,106*,.,101*,.,
COC(=O)C1=C(c2ccc(OC(F)(F)F)cc2)C[C@@H]2CC[C@H]1N2C(=O)N1CCOCC1,17,-7,-2,0,0,D3 arrestin ag=-3%;D2 ag-3=5%
Fc1ccccc1N1CCN(Cc2c(F)cccc2F)CC1,21,4,-17,-10,36*,D3 arrestin ag=-2%;D2 ag-3=18%
C[N+](C)(C)CCOC(=O)CBr,-10,-6,7,-5,0,
COc1cc(C)cc(CN2CC=C(c3ccccc3)CC2)c1O,88*,8,-30,-21,-8,
C[C@H](NC(=O)CCC(=O)N1C[C@H]2C[C@H](C1)c1cccc(=O)n1C2)c1ccccc1,17,2,-6,5,0,
COC(=O)C1=C(c2ccc(OCc3ccccc3)cc2)C[C@@H]2CC[C@H]1N2C(=O)NCc1ccc(F)cc1,.,-9,.,-6,.,
CN1CSC(=S)N(C)C1,42*,-6,7,-2,0,
O=c1[nH]c2ccccc2n1C1CCN(C(c2ccnc3ccccc23)c2nnnn2-c2ccc3c(c2)OCCO3)CC1 (configuration not stated),.,?,.,50*,.,
COc1ccc(CN2CCN(c3ccccc3F)CC2)cc1O,.,11,.,-32,.,D3 arrestin ag=15%;D2 ag-3=22%
Cc1ccc(-c2cc(-c3ccccc3)cc(-c3ccccc3)[n+]2-c2ccccc2)cc1,38*,11,-3,11,2,
COC(=O)C1=C(c2ccc(OCc3ccccc3)cc2)C[C@@H]2CC[C@H]1N2C(=O)NCc1ccc(N(C)C)cc1,-4,-3,16,-7,1,D3 arrestin ag=-1%;D2 ag-3=4%
Cc1ccc(-c2cc(-c3ccc(C)cc3)[n+](-c3ccccc3)c(-c3ccc(C)cc3)c2)cc1,49*,4,1,-88,28,D3 arrestin ag=16%;D2 ag-3=18%
CCOc1ccc(CN2CCN(C(=O)Cc3ccccc3)CC2)cc1,-14,-7,-3,-21,1,
CCOC(=O)C1CCN(Cc2ccc(Cl)nc2)CC1,47*,4,-20,-13,47*,D3 arrestin ag=-3%;D2 ag-3=1%
CCNC(=O)NC(=O)C(C)OC(=O)c1c(C)nn(Cc2ccccc2)c1Cl (configuration not stated),40*,1,1,-3,-1,
Cc1ccccc1N1CCN(Cc2ccc3c(c2)OCO3)CC1,83*,2,-21,-31,26,D3 arrestin ag=-7%;D2 ag-3=6%
Cc1nn(CC(C)C)c(Cl)c1C(=O)NC1CCCCC1,30*,-3,2,22,0,
CC1=CC(C)CC(C)OC(=O)CC(c2ccc(O)cc2)NC(=O)C(Cc2c(Br)[nH]c3ccccc23)N(C)C(=O)C(C)NC(=O)C(C)C1 (configuration not stated),.,1,.,-8,.,
SMILES,D2 antagonist,D2 ag-1,D2 PAM-1,D2 PAM-2,D2 ag-2,others
Clc1ccc2c(c1)C(c1ccccc1Cl)=NCc1nnc(N3CCN(CCOc4ccccc4)CC3)n1-2,65*,3,-35,-18,58*,D3 arrestin ag=?;D2 ag-3=20%
O=P(CN1CCN(c2ccccc2)CC1)(N1CCCCC1)N1CCCCC1,37*,9,-1,5,28,D3 arrestin ag=11%;D2 ag-3=13%
NCCc1ccc(O)cc1,47*,-4,13,-12,51*,D3 arrestin ag=?;D2 ag-3=8%
Cc1ccc2scc(N3CCN(C)CC3)c(=O)c2c1,.,.,7,.,1,
c1ccc(C2CC2)c(OCC2=NCCN2)c1,47*,-3,-9,-15,8,D3 arrestin ag=-2%;D2 ag-3=24%
CC(C)(C)c1cc(C=C(C#N)C#N)cc(C(C)(C)C)c1O,20,-9,-3,-12,7,D3 arrestin ag=?;D2 ag-3=1%
O=S1(=O)N(Cc2ccccc2)CCCN1Cc1ccc(F)cc1Cl,.,.,-4,.,0,
NCC(O)c1cc(O)c(O)cc1F (configuration not stated),81*,-4,-5,0,67*,D3 arrestin ag=0%;D2 ag-3=13µM*
CCn1cc(C=C2C(=O)NC(=O)NC2=O)c2ccccc21,38*,-3,-1,3,1,
CCN(CC)P(=O)(/C=C(\Cl)c1ccccc1)/C=C(\Cl)c1ccccc1,17,-3,11,-9,0,D3 arrestin ag=-15%;D2 ag-3=1%
CCCCCc1nc2c(c(=O)c3ccccc3n2C)c(=O)n1C1CCCCCC1,46*,-2,-15,-6,36*,D3 arrestin ag=16%;D2 ag-3=3%
CC(C)N1CCN(c2ccc(O)cc2)CC1,15,10,-27,-11,1,
COC(=O)C1=C(c2cc3ccccc3s2)C[C@@H]2CC[C@H]1N2C,58*,4,-7,-26,29,D3 arrestin ag=7%;D2 ag-3=22%
COc1ccc(CN2CCN(c3ccccc3)CC2)c(C)c1C,65*,10,-19,-27,63*,D3 arrestin ag=7%;D2 ag-3=18%
CN1C(=O)C(O)N=C(c2ccccc2)c2ccccc21 (configuration not stated),-1,-3,-1,3,0,
